The text below walks through data of the supplement of paper PMC6555819.

In this test the test system is VDR:RXRa (NR concentration 270 nM, RXRa partner concentration 90 nM). The experiment in a line: PBM binding z-score (relative to random genomic background probes); higher = stronger binding; sequences stand for … in GC…GCGATTGACAGCGTAGAATGAAGG
The protocol:
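Protein-binding microarray (Agilent 4x180K custom design, double-stranded 60-nt probes: 5' GC cap, 34-nt variable region, 24-nt constant primer region; full probe sequence given). Purified or IVT nuclear receptor:RXRα heterodimers (3:1 NR:RXRα, mostly 270:90 nM) or homodimers were incubated for 1 h in PBS with 2% milk and no ligand, then detected with Alexa488 antibodies. Fluorescence from o1-orientation probes (~5 replicates averaged) was converted to z-scores against 500 random hg19 background probes. Variable regions are seed direct-repeat (DR0–DR5) sites, all their single-nucleotide variants and half-site ablations.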
As to ATACCAAGGTGATCGGGAGGTCGTTGATACTAAC, the PBM binding z-score is 2.58.
In turn, TAGCCTAGGTCATTCAGCGGCCAGTATAGAAAGC had a PBM binding z-score of 2.62.
Under TCTAGTTGGTCACTGAGGTCACACACGACGGGTA stands 6.51; under TCTAGCAGGCCAGAGGGTCACGCAAGAGGTACGG, 2.52; under CCGACTGGGGCATAAGGTTACCACAAGCCAGCCC, 0.105.
Under GGAACGAGGGCATTGGAGTTGATAGCATGGCGAT stands 2.6.
Sequence TCTTGTAGATCAATAGAGGTTAAGAGAGTGCGCT registered a PBM binding z-score of 2.79.
In the case of GCGACTGGGGCAAAGCAGGTTACAATAAGGTTGG it was 0.294; in that of CCTACTGGCCCATTCAGAGGTCATTGATCATATG, 3.58; in that of ACTAGCAGGCCTAGGGTCACTCAAGATTAGTCCG, 2.03.
Under ACAGACAGGTGAGTGAAGGTTACTCAGCTGGACG stands 0.088; under ATCGCTAGGTAAAGTTCAGTGAAAGATCGATAGA, 0.735.
Turning to TCGAGTAGCTTAGGGGCATTCAGAATGGCGTCGA, the PBM binding z-score is -0.202.
Under TCTAGTTGTTCAAAGGTCACACACTCGAAATGCG stands 4.95; under TCTGCTAGGTCAACGATGGTCAGCTGATCTGCTA, 1.73.
In the case of CCAGACAGGTGCAAGGTAACTCAGTCTGGTACGC it was -0.136; in that of CGTCCAAGGGCAAGGTCAGTGAAAGAGACTCGAA, 1.59.
As for TCAATGAGGTTATAAGATCAGGGAACGTTGCAAA, the PBM binding z-score came out at 1.22.
In the case of TAGCCTAGATCATGGGCCAGTATACCACGCGAAC it was -0.59; in that of AGAACGATGGCAATGAGTTGATAGCACGGGTGGC, 0.528; in that of GCATATAGGTAATACAAAGTGAAAGTCCGATTGT, -0.024.
Under CGAACTAGATCATCCAGGACAGTGAATACATTGA stands 0.286; under GCTGCTAGGTCACGTTGGTCAGCTAACGGGTACG, 2.29.
CGTCAAAGTTCAACTAAGGTAACGTAAAGCACGC yielded a PBM binding z-score of 4.74.
Under TCTTGTAGATCAACACGAGGTTAAGAAAGATCGA stands 0.895; under CGTCCAAGGCCAATGCTAGGTCAGTGAAAGCATT, 0.034.
Under GCTTGTAGATCAAGGTAAAGAAAGACTAAGCTAA stands -0.118.
TCTCGGAGGACACGGAGGTCAGAGCTTTCCAGAG displayed a PBM binding z-score of 3.39.
In the case of TCGAGTAGGTTAGGGCCATTCAGAATGGCGTCGA it was -0.353; in that of ATCGAAAGGTCGAGGTGAGTATTGAGAAAGGGAA, 2.46; in that of CCTACTGGGCCATCAGGTCAGTGATATCAACGTT, 0.21.
In the case of CCGACTGGGGCAAGGTTACGATAACGCACAGCCA it was 0.0294; in that of TAGCCTAGGTCATGCGGGCCAGTGTAGTGTCGGC, 2.74.
In the case of GCATATAGGTAATAAAAGGTGAAAGTCCGATTGT it was 0.675.
For the sequence TCAGACAGGTGAAGGTAACTCAGGTACGCAGTCG, the PBM binding z-score worked out at 0.943.
Under CGTCCAAGGTCAAAGGTCCGTGAAGAGATGACGG stands 4.62.
Under ATCTCTAGGTAAAAGTTGAGTGAATCCCGAGGAT stands -0.00666.
Under CGAACTAGGTCATTGACAGGACATTGAATAGTAA stands 3.1; under ATCTCTAGGTCAAGTTCAGTGAAAGATCGATAGA, 3.65.
For ATCGAAAGGTCGACGAGGTGAATATACACCGTTT, the PBM binding z-score was 6.16.
